# From PubChem BioAssay (NCI)
# The panel holds about 83,000 compounds, 20% with a hit somewhere; the sample as a whole holds those more often.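 In brief: 96-well plates, 48 h treatment, single concentration, percent growth endpoint.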 A number with no mark means an inactive call. Activity calls are given as the source filed them. How the source made its calls: active means growth percent below 10; inactive means the rest.
# Experiments:
# Assay in all cases: NCI-60 one-dose screen, 48 h (100 = growth as untreated, 0 = no growth, -100 = all killed)
# Conditions in all cases: 10 µM unless noted
# BT-549 breast = system: BT-549 breast
# MDA-MB-435 melanoma = system: MDA-MB-435 melanoma
# SW-620 colon = system: SW-620 colon
# MCF7 breast = system: MCF7 breast
# HCT-116 colon = system: HCT-116 colon
# HCC-2998 colon = system: HCC-2998 colon
# KM12 colon = system: KM12 colon
Structure (SMILES),growth (BT-549 breast),growth (MDA-MB-435 melanoma),growth (SW-620 colon),growth (MCF7 breast),growth (HCT-116 colon),growth (HCC-2998 colon),growth (KM12 colon)
Cc1nccc2c3ccc(OCc4cn(-c5ccc(Cl)cc5)nn4)cc3n(CC(C)C)c12,28.3%,30.6%,24.4%,13%,10.8%,31.2%,19.3%
COc1ccc2nc3c(n2c1)C(=O)C(=O)c1ccccc1-3,-72.3% (active),-91.8% (active),-61.8% (active),-53.1% (active),-2.17% (active),-13.5% (active),23.1%
CC(/C=C/c1ccccc1)=N/NC(=O)c1ccncc1,105%,106%,98.7%,93.6%,92.7%,107%,105%
C=CCn1c(CN2CCN(c3cc4c(cc3F)c(=O)c(C(=O)O)cn4C3CC3)CC2)n[nH]c1=S,105%,102%,105%,95.7%,105%,107%,99.4%
CC(=O)OCC1SC(OC(C)=O)C(NC(=O)/C=C/CCl)C(OC(C)=O)C1OC(C)=O (stereo unspecified),105%,101%,107%,85.8%,101%,104%,102%
O=C(Nc1nc(-c2ccccc2)cs1)c1cc(-c2ccc(Br)cc2)nc2ccccc12,60.3%,77.2%,51.6%,37.6%,27.5%,87.7%,67%
CCOCc1nc2ccccc2c(=O)[nH]1,106%,103%,97.1%,94.9%,98%,105%,103%
C=C(C)[C@@H]1CC[C@]2(C(=O)N3CCN(C)CC3)CC[C@]3(C)[C@H](CC[C@@H]4[C@@]5(C)C/C(=C/c6ccco6)C(=O)C(C)(C)[C@@H]5CC[C@]43C)[C@@H]12,79.5%,72.8%,74%,36.1%,46.9%,92.3%,72.5%
CN(C)CSc1nc2ccccc2s1,81.1%,99.9%,104%,87.3%,89.7%,97.7%,98.3%
CC1CCCN(CCCCCOc2ccc3oc4ccccc4c(=O)c3c2)C1 (stereo unspecified),74.3%,46%,70.1%,63.1%,52.7%,85.3%,64.3%
C/C(=N/Nc1nc2ccccc2n1C)c1ccccn1,13.5%,32.5%,23.6%,3.47% (active),2.75% (active),39.3%,19.7%
C#C[C@@]1(O)[C@@H](CO)O[C@@H](n2cnc3c(-c4ccccc4)ncnc32)[C@@H]1O,102%,100%,111%,82.1%,99.8%,103%,106%
CCCCC1=c2c([nH]c3ccc(OC)cc23)=NC2C=CC=NC12 (stereo unspecified),98.9%,93.4%,98.5%,13.5%,74.8%,97.1%,38.9%
COC(=O)c1nc(-c2ccccc2)oc1S(=O)(=O)n1nc(C)cc1N,69.8%,79.6%,6.13% (active),60.2%,67.9%,115%,96.3%
COCCOCCOCc1n(Cc2ccc3ccccc3n2)c2ccccc2[n+]1Cc1ccc2ccccc2n1,9.81% (active),11%,36.2%,9.35% (active),18.9%,23.2%,12%
CCOC(=O)NC(Cc1ccccc1)c1ccccc1 (stereo unspecified),96.5%,114%,95.2%,101%,96%,104%,110%
CN(C)c1ccc(-c2ccc3[nH]c(=O)nc(-c4ccc(F)cc4)c3c2)cn1,40.6%,2.63% (active),29.8%,29.4%,22.2%,84.3%,31.5%

Structure (SMILES),growth (BT-549 breast),growth (MDA-MB-435 melanoma),growth (SW-620 colon),growth (MCF7 breast),growth (HCT-116 colon),growth (HCC-2998 colon),growth (KM12 colon)
C=CCn1c(SCC(=O)Nc2ccc(C(=O)/C=C/c3cc(OC)c(OC)c(OC)c3)cc2)nnc1-c1ccc(Cl)cc1,10.4%,5.58% (active),11.8%,-3.5% (active),-62.2% (active),-8.4% (active),9.43% (active)
O=c1c2ccccc2oc2ccc(OCCCCCN3CCCCCC3)cc12,78.5%,73.8%,77.7%,68.2%,58.4%,84.6%,68.6%
COC(=O)/C=C/c1cc(OC)c2c(c1)[C@@H](C(=O)OC)[C@H](c1ccc(OC)c(OC)c1)O2,36.7%,-42.3% (active),30.4%,19.6%,15.9%,59.5%,27.6%
O=C1CC23OC4ON=C(Br)C4C2C(O)c2ccccc2N13 (stereo unspecified),105%,111%,101%,88.5%,94.5%,103%,100%
C=C1C(=O)O[C@H]2[C@H]1CC/C(COC(=O)Nc1nc3ccccc3[nH]1)=C\CC[C@@]1(C)O[C@@H]21,77.3%,45.8%,16.4%,20.1%,12%,102%,94.9%
COc1ccc2oc(=O)cc(-c3nc4ccc(N)cc4[nH]3)c2c1,77.1%,106%,103%,77.2%,88.6%,97.9%,87.7%
OCCNc1nc(NCCO)nc(Nc2ccc(C3=NN(c4ccc(Cl)cc4)C(c4ccc(Cl)cc4)C3)cc2)n1 (stereo unspecified),77.1%,58.1%,71.1%,20.4%,48.6%,56.8%,49.8%
O=C1C(Cl)=C(Nc2ccc3c(c2NC2=C(Cl)C(=O)c4ccccc4C2=O)C(=O)c2ccccc2C3=O)C(=O)c2ccccc21,42.3%,-64.7% (active),24.7%,-7.63% (active),2.25% (active),67%,39%
O=CN1N=C(c2ccc(Cl)cc2)CC1c1cccc(Nc2ccnc3cc(C(F)(F)F)ccc23)c1 (stereo unspecified),53.9%,54.3%,89.8%,38%,56.3%,76.7%,59.2%
O=c1[nH]c2ccccc2cc1-c1nc2ccncc2[nH]1,91.3%,82.8%,88.4%,57.2%,63.2%,93.3%,22.8%
C#C[C@@]1(O)[C@@H](CO)O[C@@H](n2cc(Cl)c3c(N)ncnc32)[C@@H]1O,-32.9% (active),-12.3% (active),2.67% (active),-40.6% (active),4.58% (active),-33.8% (active),1.42% (active)
CCCCc1ccc(N=Nc2ccc(OCC[N+](C)(C)C)cc2)cc1,56.4%,88.6%,49.6%,85.1%,48.7%,25.6%,29.9%
O=C1CCC23OC(c4ccccc4N12)C(O)C(O)C3O (stereo unspecified),111%,110%,103%,100%,84.9%,94.5%,104%
C=C1C(=O)O[C@H]2[C@H]1CC/C(COC(=O)CCCCC(=O)OC/C1=C/CC[C@@]3(C)O[C@H]3[C@H]3OC(=O)C(=C)[C@@H]3CC1)=C\CC[C@@]1(C)O[C@@H]21,61.1%,56.2%,25.1%,21.3%,3.28% (active),100%,90.6%
c1ccc(Sc2ncccn2)nc1,137%,104%,95.3%,93.2%,99.3%,101%,106%
c1cc(CNC23CC4CC(CC(C4)C2)C3)cc(C[N+](Cc2cccc(CNC34CC5CC(CC(C5)C3)C4)c2)(Cc2cccc(CNC34CC5CC(CC(C5)C3)C4)c2)Cc2cccc(CNC34CC5CC(CC(C5)C3)C4)c2)c1 (stereo unspecified),24.5% [42 µM],11.3% [42 µM],20.6% [42 µM],2.14% [42 µM] (active),-3.55% [42 µM] (active),34.3% [42 µM],25.8% [42 µM]
